Results as given in PubChem BioAssay (NCI).
The panel holds about 83,000 compounds, 20% with a hit somewhere; the sample as a whole holds those more often.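 Cell lines were cultured in 96-well plates, exposed to a single compound concentration, and assessed for percent growth 48 hours later.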 Values without a mark were called inactive. Active and inactive are the calls of the source.

test system: UO-31 renal; assay: NCI-60 one-dose screen, 48 h (100 = growth as untreated, 0 = no growth, -100 = all killed); conditions: 10 µM unless noted
Protocol: Growth inhibition of the UO-31 human tumor cell line is measured as a screen for anti-cancer activity. Cells are grown in 96 well plates and exposed to the test compound for 48 hours. Compounds are tested at a single concentration, which is 10^-5 M for most compounds. The reported endpoint is percent growth (GI% or GIPRCNT), where numbers from 0 - 100% represent growth inhibition, and numbers from -100% - 0 represent cell death. For example, a value of 40 represents 60% growth inhibition. A value of 0 means no net growth occurred over the course of the experiment. A value of -40 indicates 40% of cells at the beginning of the experiment died by the end of the experiment. A value of -100 means all cells are dead at the end of the experiment.
NCI-60 Human Tumor Cell Lines Screen was performed using the standard one-dose NCI protocol, which is described in more detail at https://dtp.cancer.gov/discovery_development/nci-60/default.htm.
Compounds with GIPRCNT values below 10 were considered active. Activity score was based on GIPRCNT using the following formula: […]
Score is 0 for GIPRCNT values of 100 or above, 50 for GIPRCNT values of 0, and 100 for GIPRCNT values of -100.

Q: With `O=C(/C(=C/c1ccc([N+](=O)[O-])cc1)SCc1ccc(F)cc1)c1ccc(F)cc1` as the compound, how does the growth read?
A: 54.3%

Q: With `CCCCCCCCO/N=C\c1c2c(O)c3c(O)c(C)c4c(c3c1O)C(=O)C(C)(O/C=C\C(OC)C(C)C(OC(C)=O)C(C)C(O)C(C)C(O)C(C)/C=C\C=C(\C)C(=O)N2)O4` (stereo not given) as the compound, how does the growth read?
A: 17.7%

Q: With `C=C1C(=O)O[C@H]2[C@H]1CC/C(CNC(=O)/C=C/c1ccccc1)=C\CC[C@@]1(C)O[C@@H]21` as the compound, how does the growth read?
A: -85.2% (active)

Q: For `O=C(c1nnc(Nc2ccccc2Br)o1)c1c[nH]c2ccccc12`, which growth is on record?
A: 87%

Q: Which growth does the source give for `O=C(/C(=C\c1ccc([N+](=O)[O-])cc1)S(=O)Cc1ccc(F)cc1)c1ccc(F)cc1` (stereo not given) here?
A: -39% (active)

Q: Which growth does the source give for `OC(c1cccc(C(F)(F)F)c1)c1cnccc1NC1CCCCC1` (stereo not given) here?
A: 52.2%

Q: `O=C(O)c1ccc(-c2nn(-c3ccc(C(F)(F)F)cc3)cc2CNc2ccc(Oc3ccccc3)cc2)cc1` was tested. Which growth did it give?
A: 60.1%

Q: With `O=C(/C=C/c1ccc[nH]1)c1ccc(-n2ccc(C(F)(F)F)n2)c(F)c1` as the compound, how does the growth read?
A: 46.9%

Q: With `COc1ccc(/C=C2\Oc3cc(OCCCN4CCCCC4)ccc3C2=O)cc1OC` as the compound, how does the growth read?
A: 67.9%

Q: Which growth does the source give for `CCCCCC(=O)Oc1ccc(/C(=C(/C)Cc2ccc(OC)cc2)c2ccc(OCCCN(C)C)cc2)cc1` here?
A: 58.6%

Q: Which growth does the source give for `CN1CCC(=C(c2ccccc2)c2ccccc2)C(c2ccccc2)C1` (stereo not given) here?
A: 84.9%

Q: For `COc1cc(/C=C\c2cc(/C=C\c3ccc(O)c(OC)c3)n(C(=O)COc3ccccc3)n2)ccc1O`, which growth is on record?
A: 0.475% (active)

Q: `COc1cc(/C(C)=C(\c2ccc(Cl)cc2)c2ccc(OCCN3CCCC3)cc2)ccc1F` was tested. Which growth did it give?
A: 39.7%

Q: Which growth does the source give for `CCN(CC)CCn1c(=O)c2cc(OC)c(OC)cc2c2ccc3cc4c(cc3c21)OCO4` here?
A: 22.8%

Q: `O=C(Nc1ncc(Cc2cc(Cl)ccc2Cl)s1)c1cccs1` was tested. Which growth did it give?
A: 62.5%

Q: For `Cn1c(N2NC(=O)C(N=Nc3ccc(S(N)(=O)=O)cc3)C2=O)nc(-c2ccco2)c(C#N)c1=O` (stereo not given), which growth is on record?
A: 63.2%

Q: With `COc1cc(/C=N/NC(=O)c2cnn3c2NC(c2ccccc2)C3)ccc1Oc1ccccc1` (stereo not given) as the compound, how does the growth read?
A: 51.5%

Q: How did the growth turn out when `CC(=O)[C@@H]1CC[C@]2(C(N)=O)CC[C@]3(C)[C@H](CC[C@@H]4[C@@]5(C)CCCNC(C)(C)[C@@H]5CC[C@]43C)[C@@H]12` was run?
A: 76.5%

Q: How did the growth turn out when `Cc1nc2sccn2c1-c1cn2ccsc2n1` was run?
A: 89.7%

Q: With `c1ccc(-c2cn3c(ccc4ccccc43)n2)cc1` as the compound, how does the growth read?
A: 48.9%

Q: For `CC(Sc1nc2sc3c(c2c(=O)n1-c1ccc(Cl)cc1)CCCC3)C(=O)Nc1nc(-c2ccc(Br)cc2)cs1` (stereo not given), which growth is on record?
A: 81.5%

Q: For `CCCCCCCC(=O)OCC/C=C/C1OC1C1OC(=O)/C=C\C=C\C(=O)N(C(C)=O)C(=O)/C=C(/C)CCC2OC2C1OC(=O)NC(C)=O` (stereo not given), which growth is on record?
A: 69%

Q: For `O=C1c2c(c3c4cccc(F)c4[nH]c3c3ccc4ccccc4c23)C(=O)N1O`, which growth is on record?
A: 30.4%

Q: With `Cc1nnc2c(Cc3ccccc3)nc3ccccc3n12` as the compound, how does the growth read?
A: 90.8%

Q: `O=C(C[n+]1cccc2ccccc21)c1ccc(O)c(O)c1` was tested. Which growth did it give?
A: 50.6%

Q: For `C=C1C(=O)O[C@H]2[C@H]1CC/C(COC(=O)NCC(C)c1ccc(CC(C)C)cc1)=C\CC[C@@]1(C)O[C@@H]21` (stereo not given in full), which growth is on record?
A: -100% (active)

Q: Which growth does the source give for `COC(=O)C(OC(C)=O)C(OC(C)=O)c1ccc(OC)c(OC)c1` (stereo not given) here?
A: 106%

Q: For `Cc1ccc(/C=C(/C#N)n2nnc3cccc(F)c32)cc1`, which growth is on record?
A: 15.6%

Q: `OC(c1ccc(F)c(C(F)(F)F)c1)c1cnccc1NC1CCCCC1` (stereo not given) was tested. Which growth did it give?
A: 49.6%

Q: With `Cc1ccc(-n2cc(-c3ccccc3)c3c2N=NN2CCN=C32)cc1` as the compound, how does the growth read?
A: 74.5%

Q: Which growth does the source give for `CCCOc1ccc(/C=N/Nc2cc(C)nc3ccc(Br)cc23)cc1` here?
A: 72.6%

Q: Which growth does the source give for `CCCCC/C=C/C(C)=C/C1CC(C)C/C=C/CCC(O)C(OC(N)=O)CCC(C)CC(O)C(C)C(=O)O1` (stereo not given) here?
A: 64.3%

Q: With `Cn1ccnc1C(=O)/C=C/c1ccc(CC(=O)Nc2ccc(F)cc2)cc1` as the compound, how does the growth read?
A: 37.2%

Q: How did the growth turn out when `COc1ccc(-c2cnc3c(-c4cccc5cnccc45)cnn3c2)cc1` was run?
A: 52.1%

Q: With `S=c1cc(S)c2cc(Br)ccc2[nH]1` as the compound, how does the growth read?
A: 86.8%

Q: With `CCCCCN1C=C/C(=C\C(=O)N2CCCc3ccccc32)c2ccccc21` as the compound, how does the growth read?
A: 75.5%

Q: `N#C/C(=C\c1ccc(Cl)cc1)n1nnc2cc(F)c(F)cc21` was tested. Which growth did it give?
A: -17.5% (active)

Q: For `O=C(Nc1ccc(NC(=O)c2cc(=O)[nH]c3ccccc23)cc1)Nc1cccc(Cl)c1`, which growth is on record?
A: 65.3%

Q: Which growth does the source give for `C=C1C(=O)O[C@H]2[C@H]1CC/C(COC(=O)NCc1c[nH]c3ccc(F)cc13)=C\CC[C@@]1(C)O[C@@H]21` here?
A: -99.5% (active)

Q: `Cn1ccc2c1CC1CN(Cc3ccco3)C(=O)C1C2C(=O)O` (stereo not given) was tested. Which growth did it give?
A: 89.6%
